Where “and” joins values, the source holds several entries; their conditions need not be identical. Identical values can stand only once. About 5,700 (36%) of roughly 16,000 compounds were called active. Another 24% or so got no clear call; they are omitted. Calls come from the whole dose curve; as a rule, active = well fitted curve in the direction sought with a large enough effect; inconclusive = small, poorly fitted or top-dose-only effect, or effect the other way; inactive = no such curve, though single readings can be large or run the other way. The list shows a part of the results. A structure can be active in one record and inactive in another.
These molecules were tested against Cytochrome P450 1A2 (Homo sapiens) (UniProt P05177) (assay: Cytochrome panel assay with activity outcomes). Conditions: recombinant CYP, pro-luciferin dealkylation, luminescence, p450-cyp1a2; series mostly up to 57.1 µM.
Cytochrome P450 1A2 (Homo sapiens), sequence (P05177 whole entry, looked up): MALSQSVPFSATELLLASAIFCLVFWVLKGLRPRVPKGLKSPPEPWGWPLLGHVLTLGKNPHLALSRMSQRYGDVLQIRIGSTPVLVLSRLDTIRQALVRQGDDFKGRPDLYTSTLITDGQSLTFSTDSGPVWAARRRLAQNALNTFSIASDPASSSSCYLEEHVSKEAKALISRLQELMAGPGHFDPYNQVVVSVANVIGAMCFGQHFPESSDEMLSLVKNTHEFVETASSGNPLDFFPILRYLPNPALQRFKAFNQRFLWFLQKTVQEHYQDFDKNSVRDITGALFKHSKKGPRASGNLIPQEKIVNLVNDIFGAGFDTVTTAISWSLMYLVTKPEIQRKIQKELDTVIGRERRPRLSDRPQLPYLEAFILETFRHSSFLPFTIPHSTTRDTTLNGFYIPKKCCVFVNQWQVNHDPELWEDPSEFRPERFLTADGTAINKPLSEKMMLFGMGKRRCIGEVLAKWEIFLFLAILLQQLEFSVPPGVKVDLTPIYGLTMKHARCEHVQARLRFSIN
% is set by controls: 0 for no effect and ±100 for the full control effect.

| SMILES | AC50 | activity, negative = inhibition |
| --- | --- | --- |
| Cn1c(=O)c2c(ncn2CN2CCN(Cn3cnc4c3c(=O)n(C)c(=O)n4C)CC2)n(C)c1=O |  | -18.2% [at 2.29 µM] (inactive) |
| O=C1C[C@@H](O)[C@@H](O)[C@H]2[C@@H]3C(=O)N(Cc4ccc5c(c4)OCO5)C(=O)[C@@H]3CC[C@H]12 |  | -14.6% [at 11.4 µM] (inactive) and 4.43% [at 11.4 µM] (inactive) |
| Cc1nc(N=Nc2ccc(S(=O)(=O)O)cc2S(=O)(=O)O)c(COP(=O)(O)O)c(C=O)c1O | inactive |  |
| N[C@@H](Cn1ccc(=O)n(Cc2ccccc2C(=O)O)c1=O)C(=O)O | inactive |  |
| O=C(Nc1nnc(SCc2c(Cl)cccc2Cl)s1)C1CCCO1 (stereo unspecified) | 17.8 µM (active) |  |
| COCCn1c(=O)c(C)nc2cnc(Oc3cccc(Cl)c3)nc21 | 12.6 µM (active) |  |
| CCOC(=O)Cc1cc(=O)n2[nH]c(C)c(C#N)c2n1 | inactive |  |
| c1nc(NC2CC2)c2cc(-c3ccoc3)ccc2n1 | 0.794 µM (active) |  |
| CC(=O)NCCNc1nc(-c2ccc(N(C)C)cc2)nc2ccccc12 | 3.16 µM (active) |  |
| COc1cccc(NC(=S)NNC(=O)C(C)n2nc(C)c([N+](=O)[O-])c2C)c1 (stereo unspecified) | inactive |  |
| O=C(COc1ccc(-c2ccccc2)cc1)N/N=C/c1ccccc1Br | 5.01 µM (active) |  |
| Cc1cccc(CNc2ncnc3ccc(-c4cccnc4)cc23)c1 | 0.316 µM (active) |  |
| COCCNC(=O)CCCCCn1c(=S)[nH]c2ccccc2c1=O | 14.1 µM (active) |  |
| O=C(O)c1nnsc1-c1csnn1 |  | -3.7% [at 11.4 µM] (inactive) |
| O=C(COc1ccc(Cl)cc1)Nc1ccc(N2CCN(C(=O)c3ccco3)CC2)cc1 | inactive |  |
| COc1ccccc1-c1cc(Nc2ccn[nH]2)ncn1 | 0.631 µM (active) |  |
| O=c1onc2cnc3ccccc3n12 | 2.51 µM (active) |  |
| O=C(c1ccccc1)c1ccc(OCCn2cnc3ccccc3c2=O)cc1 | inactive |  |
| O=C(Nc1c2c(nn1-c1ccc(F)cc1)CS(=O)(=O)C2)C12CC3CC(CC(C3)C1)C2 | inactive |  |
| O=C(c1ccccc1)[C@@H]1O[C@H]1c1ccc(-c2ccccc2)cc1 | 6.31 µM (active) |  |
| COc1cccc([C@@H]2Oc3ccc(OC)cc3/C(=N/OC[C@@H](O)COCc3ccco3)[C@@H]2O)c1 |  | -3.42% [at 11.4 µM] (inactive) |
| Cc1cc(Cl)ccc1Oc1ncc(-c2ccc(Cl)cc2)cn1 | 0.794 µM (active) |  |
| Nc1nc(-c2cccs2)cs1 | 7.08 µM (active) | -30.1% [at 2.29 µM] (inactive) |
| CCn1c(C)nc2cc(S(=O)(=O)C(F)F)ccc21 | 5.01 µM (active) |  |
| O=C(Nc1cnc2ccccc2c1)c1cccc(-n2cnnn2)c1 | 12.6 µM (active) |  |

| SMILES | AC50 | activity, negative = inhibition |
| --- | --- | --- |
| O=C1NC(=O)C(c2ccccc2)(c2ccccc2)N1 | inactive |  |
| CCC(=O)OCC(=O)[C@@]1(OC(=O)CC)[C@H](C)C[C@@H]2[C@H]3CCC4=CC(=O)C=C[C@]4(C)[C@]3(Cl)[C@@H](O)C[C@@]21C |  | -7.99% [at 25.6 µM] (inactive) |
| CSc1nc2n(n1)C(c1cccc(F)c1)C(C(=O)Nc1ccc(C)cc1C)=C(C)N2 (stereo unspecified) | inactive |  |
| O=C(COc1ccc2ccccc2c1)N1CCN(C(=O)c2cccnc2)CC1 | inactive |  |
| CS[C@]12C(=O)C[C@]3(C)[C@@H](CC[C@@]3(O)C(=O)CO)[C@@H]1CCC1=CC(=O)CC[C@]12C |  | -24.3% [at 2.29 µM] (inactive) |
| c1ccc(CCc2cccnc2)nc1 | 0.398 µM (active) |  |
| CNc1oc(C)nc1S(=O)(=O)c1ccc(C)cc1 | inactive |  |
| O=C(c1ccc(COc2ccc(F)cc2)o1)n1cccn1 | 10 µM (active) |  |
| Cc1ccc(CS(=O)(=O)CCC(=O)N2CCOCC2)cc1 | inactive |  |
| CN(C)C(=O)/N=N\C(=O)N(C)C | inactive |  |
| O=C(O)CC(O)C(=O)O (stereo unspecified) | inactive |  |
| C/C(CCC(=O)OC[C@@H]1O[C@H](C#Cc2ccccc2)C=C[C@@H]1Oc1ccc(C)cc1)=N/O[C@@H](C)CN1CCCc2nc(C)c(C)cc21 |  | -8.42% [at 11.4 µM] (inactive) |
| COc1cccc(/C(O)=C2/C(=O)C(=O)N(c3cc(C)on3)C2c2cccs2)c1 (stereo unspecified) | inactive |  |
| N#Cc1c(N2CCN(C(=O)c3ccccc3Cl)CC2)nc(-c2ccccc2)c2c1CCCC2 | inactive |  |
| COC(=O)c1c(NC(=O)Cn2cc([N+](=O)[O-])cn2)sc2c1CCC2 | 1.26 µM (active) |  |
| Cc1ccc(-n2c(C)cc(C(=O)CSc3n[nH]c(N)n3)c2C)cc1 | inactive |  |
| Cc1noc(C)c1-c1ccc2ncnc(NCc3cccnc3)c2c1 | 0.316 µM (active) |  |
| Cc1ccc(C(=O)NC2CCCCCC2)cc1N1CCCC1=O | inactive |  |
| Nc1ccc(S(=O)(=O)NCc2nccs2)cc1 |  | -10.5% [at 2.29 µM] (inactive) |
| c1ccc2c(c1)oc1c(NCCCn3ccnc3)ncnc12 | 0.0562 µM (active) |  |
| CN1C(=O)NC(c2ccc(O)cc2)C(C(=O)c2cccs2)C1(O)C(F)(F)F (stereo unspecified) | inactive |  |
| CCNc1ncc2nc(-c3ccc(Cl)cc3)c(=O)n(C[C@H]3CCCO3)c2n1 | 0.794 µM (active) |  |
| O=C(CN(Cc1ccco1)C(=O)c1ccccc1)Nc1ccc(Cl)c(Cl)c1 | 14.1 µM (active) |  |
| CCN1C(=O)C2(SC(NC(C)=O)=NN2C(C)=O)c2cc(C)ccc21 (stereo unspecified) | inactive |  |
| CSc1ccc(CNc2ccc(Cl)cc2)cc1 | 10 µM (active) |  |

| SMILES | AC50 | activity, negative = inhibition |
| --- | --- | --- |
| O=C(Oc1ccccc1)N1CCC2(CCCN(c3ncccn3)C2)CC1 | 10 µM (active) |  |
| Clc1ccc(-c2nnc(CCc3ccccc3)o2)c(Cl)c1 | 0.708 µM (active) |  |
| O=C(O)CP(=O)(O)O | inactive |  |
| COC(=O)C/C=C\[C@@H](C)[C@@H](/C=N\O[C@@H](C)CN1CCCCc2nc(C)c(C)cc21)NS(=O)(=O)c1ccc(C)cc1 |  | -4.63% [at 11.4 µM] (inactive) |
| COc1cccc(Cn2c(=O)cnc3cnc(Oc4cccc(Cl)c4)nc32)c1 | 12.6 µM (active) |  |
| O=C(N/N=C/c1ccc(F)cc1)c1ccc(Br)cc1 | 0.794 µM (active) |  |
| Cc1cc(NC(=O)CSc2nc3ccccc3c(=O)n2CCCC(=O)NCc2ccco2)n[nH]1 | inactive |  |
| CCC(=O)NC(NCC1CCCO1)C(Cl)(Cl)Cl (stereo unspecified) | inactive |  |
| CCCn1c(=O)c2[nH]c(-c3ccc(OCC(=O)NCCN)cc3)nc2n(CCC)c1=O | inactive |  |
| O=C(Cn1cnc2ccccc2c1=O)Nc1nnc(SCc2ccccc2)s1 | inactive |  |
| CCc1ccc(NC(=S)N2CCN(c3cccc(C(F)(F)F)c3)CC2)cc1 | inactive |  |
| COc1cc(OC)c(OC)cc1C=NCC1(c2ccccc2)CCCC1 | 8.91 µM (active) |  |
| CCn1c(SCc2cccc(C)c2)nnc1-c1ccccc1 | 3.55 µM (active) |  |
| Clc1cccc(Cl)c1NC1=NCCN1 | inactive |  |
| O=c1c(-c2cccs2)nc2cncnc2n1C1CC1 | 2.51 µM (active) |  |
| CCN1CCC[C@H]1CNC(=O)c1cc(S(N)(=O)=O)ccc1OC | inactive |  |
| CCOC(=O)C1CCCN(c2ncnc3c2cnn3-c2cccc(C)c2)C1 (stereo unspecified) | 14.1 µM (active) |  |
| CC(=O)NC1(c2ccc(F)cc2)CCN(C(=O)Nc2ccc(F)cc2F)CC1 | inactive |  |
| COc1cc(OC)c2c(c1)C(=O)c1cc(OC)cc(OC)c1C2=O | 2 µM (active) |  |
| CCOC(=O)N/N=C/c1ccc(F)cc1 | 11.2 µM (active) |  |
| Cc1ccccc1C(=N)c1ccccc1Cc1cccc2ccccc12 |  | -17.6% [at 2.29 µM] (inactive) |
| COc1ccccc1CNc1ncncc1-c1ccccc1C(F)(F)F | 15.8 µM (active) |  |
| NC(=S)Nc1cccc2cccnc12 | 12.6 µM (active) |  |
| O=C(NCC1CCCO1)c1cc(-c2ccc(Cl)cc2Cl)on1 (stereo unspecified) | 2.51 µM (active) |  |
| COc1ccc(N2C(=O)NC(NC(=O)c3ccncc3)(C(F)(F)F)C2=O)cc1 (stereo unspecified) | inactive |  |

| SMILES | AC50 | activity, negative = inhibition |
| --- | --- | --- |
| CC(C)(C)c1[nH]nc2c1C(c1ccc(OC(=O)c3ccco3)cc1)C(C#N)=C(N)O2 (stereo unspecified) | 31.6 µM (active) |  |
| O=C1/C(=C/c2cccnc2)SC(=S)N1Cc1ccco1 | 0.501 µM (active) |  |
| CN(C(=O)CN(CCO)CC(=O)N(C)C(C)(C)Cc1ccccc1)C(C)(C)Cc1ccccc1 | inactive |  |
| O=C(CSc1ccc(Cl)cc1)Nc1ccc(N2CCN(C(=O)c3ccc(Cl)cc3)CC2)cc1 | inactive |  |
| COc1ccc(-c2nc(NC(=O)c3ccccc3)sc2-c2ccc([N+](=O)[O-])cc2)cc1 | inactive |  |
| Cc1nc2cnc(Oc3ccccc3)nc2n(C2CC2)c1=O | 10 µM (active) |  |
| COc1ccc(C(=O)c2cnc3ccccc3c2-c2ccccc2)cc1 | 15.8 µM (active) |  |
| CCOc1c(OC(C)=O)ccc(/C=C/c2ccc3cccc(OC(C)=O)c3n2)c1[N+](=O)[O-] | 4.47 µM (active) |  |
| COC(=O)C(C)(C(=O)OC)c1ccc([N+](=O)[O-])cn1 | inactive |  |
| Fc1ccc(Nc2ccnc(-c3ccc4c(c3)OCO4)n2)cc1 | 0.631 µM (active) |  |
| Cc1cc(C(=O)OC2CCOC2=O)c2ccccc2n1 (stereo unspecified) | 2.82 µM (active) |  |
| O=C(/C=C/c1ccc2ccccc2c1)c1ccoc1 | 2.24 µM (active) |  |
| Cc1ccc(-c2c(C)sc(NC(=O)C3C4CCC(O4)C3C(=O)O)c2C(=O)OC(C)C)cc1 (stereo unspecified) | inactive |  |
| Cc1nn(CC(=O)NCCN2CCOCC2)c(C)c1[N+](=O)[O-] | inactive |  |
| Nc1cc(Cl)ccc1Oc1ccccc1 | 7.94 µM (active) |  |
| O=C1NC(O)=NC1(c1ccccc1)c1ccccc1 | inactive |  |
| OCCCN=C1CCCCC1 |  | -9.6% [at 11.4 µM] (inactive) |
| COCc1nnc(NC(=O)c2ccc(S(=O)(=O)N3CCCCCC3)cc2)o1 | inactive |  |
| NC(N)=NN=Cc1c(Cl)cccc1Cl | 7.94 µM (active) and 3.98 µM (active) |  |
| CC(C)(C)CC(C)(C)c1ccc(OCOCCOCCO)c(Cc2cc(C(C)(C)CC(C)(C)C)cc(Cc3cc(C(C)(C)CC(C)(C)C)ccc3OCOCCOCCO)c2OCOCCOCCO)c1 | inactive |  |
| Cc1nc2ncnn2c(C)c1CCC(=O)Nc1ccc(S(=O)(=O)N2CCCCCC2)cc1 | inactive |  |
| CC(C)(C)C(=O)NC(c1ccc(Cl)cc1)[C@]1(C)C[C@H]1C1CCCCC1 (stereo partly specified) | inactive |  |
| Cc1noc(NS(=O)(=O)c2ccc(N)cc2)c1C | inactive |  |
| CN(C)C(=O)c1ccc(-c2ccc3ncnc(N(C)C)c3c2)cc1 | 20 µM (active) |  |
